Screens deposited in PubChem BioAssay by several laboratories.
Only some compounds are listed: those with a hit (about 4.6% of all), similar ones and a draw of the others.
ABHD5 PLIN5 PPI – blocks binding of human ABHD5 to perilipin-5; Q00G26+Q8WTS1; Split G. princeps luciferase complementation, luminescence, 4 h; inhibition, % at 4 µM; 360,000 compounds, 0.78% hits;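 active = inhibition above the mean inhibition across every tested compound plus 3 SD, cut at about 22% in these data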;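 also: 0% = DMSO only wells and the 100% control is not disclosed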
Target sequence (Q00G26 whole entry, looked up): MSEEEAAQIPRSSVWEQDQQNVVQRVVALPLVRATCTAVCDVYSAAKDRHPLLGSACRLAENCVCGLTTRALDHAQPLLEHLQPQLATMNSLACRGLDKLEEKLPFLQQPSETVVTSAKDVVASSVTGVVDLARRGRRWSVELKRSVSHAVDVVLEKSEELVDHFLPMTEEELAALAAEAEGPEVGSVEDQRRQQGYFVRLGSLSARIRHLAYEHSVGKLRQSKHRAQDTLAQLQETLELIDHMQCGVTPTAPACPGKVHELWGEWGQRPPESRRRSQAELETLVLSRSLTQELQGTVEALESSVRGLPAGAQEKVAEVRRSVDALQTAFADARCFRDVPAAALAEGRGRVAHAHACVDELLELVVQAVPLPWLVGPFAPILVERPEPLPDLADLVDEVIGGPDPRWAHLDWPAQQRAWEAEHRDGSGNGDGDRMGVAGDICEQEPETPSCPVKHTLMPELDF
Target sequence (Q8WTS1 whole entry, looked up): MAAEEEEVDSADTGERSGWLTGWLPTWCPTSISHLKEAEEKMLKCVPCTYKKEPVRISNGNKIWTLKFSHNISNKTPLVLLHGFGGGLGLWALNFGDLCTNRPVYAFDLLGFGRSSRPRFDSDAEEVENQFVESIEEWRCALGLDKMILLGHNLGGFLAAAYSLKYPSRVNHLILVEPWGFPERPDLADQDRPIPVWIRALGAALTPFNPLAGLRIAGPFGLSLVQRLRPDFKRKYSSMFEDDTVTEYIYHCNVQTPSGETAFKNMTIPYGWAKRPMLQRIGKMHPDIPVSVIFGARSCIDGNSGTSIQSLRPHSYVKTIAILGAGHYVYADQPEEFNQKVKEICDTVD
KKLEB tox – counter-screen for CF NF-kB inhibitors: cytotoxicity; KKLEB CF airway cells viability, ATPlite luminescence, overnight; stronger effect = lower value; cells stimulated with P. aeruginosa culture filtrate; activity change (cytotoxicity), % at 5 µM; 360,000 compounds, 0.36% hits;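 active = corrected activity change at or below -50% at 5 µM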
Mdm2 MdmX PPI – inhibitors of human Mdm2/MdmX interaction. inhibition, % at 8 µM. SaOS-2 split-luciferase Mdm2/MdmX complementation, luminescence. 330,000 compounds, 3% hits;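 active = inhibition of at least 50% at 8 µM in the primary screen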
CF NFkB block – blocks PAF-induced NF-kB reporter in cystic fibrosis cells; KKLEB NF-kB-GFP reporter, GFP fluorescence overnight; inhibition, % at 5 µM; 360,000 compounds, 0.86% hits; AID 588850;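 active = at least 50% inhibition at 5 µM, scaled per plate between neutral and stimulator controls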;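 also: PAF is a Pseudomonas aeruginosa culture filtrate used as stimulus; plate controls were PAF-stimulated DMSO wells for no effect and unstimulated DMSO wells for full effect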
Peg3 promoter – Peg3 promoter activity inhibition. 360,000 compounds, 1.7% hits. HeLa PEG-Prom luciferase reporter, luminescence, overnight. AID 588405. inhibition, % at 20 µM;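 active = inhibition of at least 50% at 20 µM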
HIF-2a inh – inhibitors of HIF-2a; 786-0 RCC cells HIF-2a reporter, luciferase luminescence, overnight; inhibition, % at 18.8 µM; 360,000 compounds, 0.72% hits; AID 624352;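 active = inhibition of the luminescence signal of 40% or more relative to plate controls, in a single-dose primary screen at 18.75 µM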
Mdm2 MdmX conf – human Mdm2/MdmX binding inhibition, confirmed; shares compounds with Mdm2 MdmX PPI; luminescent assay; inhibition, % at 8 µM; 10,000 compounds, 55% hits; AID 489028; in the data active = inhibition above about 40%
FLuc counter – counter-screen for Mdm2/MdmX inhibitors: full-length luciferase; shares compounds with Mdm2 MdmX PPI; SaOS-2 full-length luciferase counterscreen, luminescence; inhibition, % at 8 µM; 6,200 compounds, 77% hits;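 active = mean inhibition at 8 µM reaching about 37%, which flags the compound as non-specific, limit read from the data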;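 also: p53-null SaOS-2 cells with luciferase driven by a doxycycline-inducible promoter; compound on cells about two nights before reading with doxycycline added after day one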
* = called active by the depositor; . = no result given.

SMILES	ABHD5 PLIN5 PPI	KKLEB tox	Mdm2 MdmX PPI	CF NFkB block	Peg3 promoter	HIF-2a inh	Mdm2 MdmX conf	others
C[C@@H]1CN([C@H](C)CO)C(=O)CCCn2nncc2CO[C@H]1CN(C)S(=O)(=O)c1ccc(Oc2ccccc2)cc1	2	-14	.	-1	3	4	.
C[C@H]1CN([C@@H](C)CO)C(=O)CCCn2nncc2CO[C@H]1CN(C)C(=O)Nc1ccnc(N2CCOCC2)c1	-5	2	.	-3	-4	9	.
Fc1ccccc1C1c2[nH]c3ccccc3c2CCN1CCCn1cccn1 (stereo not drawn)	-5	6	59*	2	5	-9	22
Cc1nn(-c2ccccc2)c(Cl)c1C1C(C#N)=C(N)Oc2n[nH]c(C)c21 (stereo not drawn)	3	-12	53*	10	47	19	23
CCC(=NNC(=O)c1ccc2c(c1)nc(C)n2CC)c1cc(F)ccc1O	-8	5	58*	1	6	-13	22
COc1cccc(CN2C(=NC(=O)C3CC3)SC3CS(=O)(=O)CC32)c1 (stereo not drawn)	2	-4	15	1	8	11	.
COc1ccc(-c2cc(C(=O)N3CCN(c4cccc(C)c4C)CC3)c3ccccc3n2)cc1OC	5	4	75*	8	30	-5	18
O=C(Nc1cccc(C(F)(F)F)c1)N(Cc1ccc(Cl)cc1)CC(O)C(F)(F)F (stereo not drawn)	-8	2	67*	8	29	-6	4
COc1cccc(CNS(=O)(=O)c2c(C(=O)N3CCCCCC3)c(C)n(C)c2C)c1	-2	-3	-6	7	1	13	.
CCOC(=O)/C=c1\s/c(=C\c2c(OCC)ccc3ccccc23)c(=O)n1CC(=O)NCC1CCCO1 (stereo not drawn)	8	-6	29	-3	45	26	.
COc1ccc(OCCCC(=O)Nc2ncn[nH]2)cc1	-4	4	-2	-19	9	4	.
COc1ccc(CN2CCC(C(=O)NC(C)c3cccc4ccccc34)CC2)cc1 (stereo not drawn)	7	-20	.	-12	-9	2	.
CC(=O)Nc1cccc(C(=O)/C=C/c2ccc(N(C)C)cc2)c1	13	-18	-19	3	-251	-217	.
CCC(CC)C1C(C#N)=C(N)Oc2n[nH]c(C)c21 (stereo not drawn)	-3	-5	52*	13	29	-12	3
COCCN1C[C@@H](CO)O[C@@H](n2cnc3c(NC(C)C)ncnc32)C1	4	-8	.	-6	0	9	.
CC12CCC(=O)N1C(C(=O)NNC(=O)COc1ccccc1F)CS2 (stereo not drawn)	0	-13	5	3	4	2	.
COc1cc(/C=C(\C#N)c2ccccn2)ccc1OCc1ccccc1Cl	-1	-4	.	10	-108	-92	.
CN(Cc1ccccc1)S(=O)(=O)c1ccc(NC(=S)NC(=O)C2CCCC2)cc1	-5	-16	56*	29	33	20	58*	FLuc counter=61*
CCOC(=O)c1ccc(Nc2ncnc3ccc(C)cc23)cc1	-7	-3	38	31	-6	23	.
O=C(CCN1C(=O)/C(=C\c2cccc(Br)c2)SC1=S)N1CCOCC1	5	7	61*	35	17	-4	47*	FLuc counter=21
CCOC(=O)Cc1csc(NC(=O)C(CC(C)C)NC(=O)C2CCCCC2)n1 (stereo not drawn)	-4	3	2	11	-8	10	.
COc1cc(-c2noc(C)c2/C=C/c2cccc([N+](=O)[O-])c2)cc(OC)c1OC	-3	-48	79*	35	18	10	75*	FLuc counter=84*
CCCCN1C(=O)C(CC(=O)NC2CCCC2)CC(C(=O)N2CCCCCC2)=C1C (stereo not drawn)	-5	.	.	.	.	8	.
CC(=O)c1ccc(Nc2nc(C(N)Cc3ccc(C(F)(F)F)cc3)cs2)cc1 (stereo not drawn)	10	-10	.	-4	45	6	.
O=C(Oc1ccccc1C(=O)Oc1ccccc1)c1cccnc1	1	8	52*	2	13	14	4
SMILES	ABHD5 PLIN5 PPI	KKLEB tox	Mdm2 MdmX PPI	CF NFkB block	Peg3 promoter	HIF-2a inh	Mdm2 MdmX conf	others
COc1ccc(/C=C2\Sc3ccc(C(=O)N4CCN(Cc5ccccc5)CC4)cc3N(C)C2=O)cc1OC	11	-17	61*	15	49	29	14
O=c1cc(CN2CCN(c3ccccc3F)CC2)c2ccccc2o1	-7	-3	.	-8	12	7	.
COc1ccc(-c2cc(C(F)(F)F)c(C#N)c(SCC(=O)Nc3ccccc3C#N)n2)cc1	.	.	53*	.	.	.	13
COc1cc(/C=N/NC(=O)c2cc(-c3cccs3)nc3ccccc23)ccc1O	6	-5	6	-28	-30	-41	.
Cc1ccc(C)c(NC(=O)Cn2nnc(C(=O)NCc3cccs3)c2N)c1	-5	-2	65*	-4	24	13	12
O=C(NCC1CCCO1)c1ccc2c(=O)n(Cc3ccc(Cl)cc3)c(=S)[nH]c2c1 (stereo not drawn)	0	-3	56*	-14	2	16	31
C=CCn1c(O)c(C2=c3ccccc3=NC2=O)s/c1=N/c1nccs1	-12	-13	79*	10	41	-1	23
N#Cc1c(C(F)(F)F)cc(Cc2ccccc2)nc1SCC(=O)NCC(=O)O	-1	-1	-8	13	0	5	.
O=C(CSc1nc(C(F)(F)F)cc(=O)[nH]1)Nc1nccs1	9	12	20	-16	-2	8	.
NS(=O)(=O)c1ccc(CCNC(=O)c2ccc3c(=O)n4c(nc3c2)CCCCC4)cc1	0	4	-20	8	5	8	.
O=c1c2cc(Br)ccc2[nH]c(=S)n1Cc1ccccc1	-4	1	30	-12	38	7	.
Cc1ccc(NC(=O)c2ccc(N/N=C/c3cccc(O)c3)c([N+](=O)[O-])c2)cc1	2	-17	77*	20	67*	-12	48*	FLuc counter=76*
CC(O)c1cccc(-c2ccc(CN3C[C@]4(CO)O[C@@H](CO)C[C@@H]4S3(=O)=O)cc2)c1 (stereo partly drawn)	2	-2	-25	-22	6	12	.
NNc1nc2sc3c(c2c(=O)n1C1CCCCC1)CCN(Cc1ccccc1)C3	-1	2	55*	18	1	22	8
Cc1cccc(N2CCN(C(=O)c3ccc4[nH]c(C)c(C)c4c3)CC2)c1C	-5	-20	60*	34	-5	1	58*	FLuc counter=71*
Nc1ccc2c(c1)C(=O)c1ccc(N)cc1-2	-2	-4	.	-23	-190	-130	.
